Records with an inconclusive call do not appear. The source made the active and inactive calls. The call rests on the fitted dose curve; in most records, active means well fitted inhibition curve with a large enough effect; inconclusive means small, poorly fitted or top-dose-only effect; inactive means flat fitted curve, though single readings scatter.

Results on 32 molecules are retold here after PubChem BioAssay (NCATS).

In the assay the test system is CRL-7250. The assay can be described thus: qHTS assay to identify novel small-molecules to repurpose for Merkel cell carcinoma treatment (AID 1296009). Further: nearly all actives have a fitted effect of over 60% in size. The note with it: MCC and control cell lines, CellTiter-Glo viability, 72 h; series mostly up to 92 µM; activity change, negative = cytotoxicity: at the top concentration. A digest of the protocol: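 Cell viability, measured as CellTiter-Glo luminescence, was normalized between DMSO and no-cell wells. The cells had been exposed to 8- or 11-point compound dilutions for 72 hr at 37 degree celsius.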
For the molecule `COc1cccc(-n2nc(C(=O)O)cc2-c2ccc(C3CCCCC3)c(Cl)c2)c1`, the result was inactive.

With `CCOC(=O)c1ccc(NC2CCCCC2)c(N)c1`, the molecule was called inactive.

On to `CC1OC(OC2C(OC3C(O[C@H]4CC[C@@]5(C)C(CC[C@]6(C)C5CC=C5C7CC(C)(C)CC(O)[C@]7(C)CC[C@]56C)C4(C)C)OC(C(=O)O)C(O)C3O)OCC(O)C2O)C(O)C(O)C1O` (some centres not stated), for which the outcome is “inactive [at 9.27 µM]”.

As for `CC(=O)[C@@H]1CC[C@]2(C(=O)O)CC[C@]3(C)C(CCC4[C@@]5(C)CC[C@H](O)C(C)(C)C5CC[C@]43C)C12` (some centres not stated), the “outcome” value was “inactive [at 17.4 µM]”.

Consider `CC(C)CC(=O)OC[C@H]1O[C@@](COC(=O)CC(C)C)(O[C@H]2O[C@H](CO)[C@@H](O)[C@H](O)[C@H]2OC(=O)CC(C)C)[C@@H](OC(=O)CC(C)C)[C@@H]1O`, for which the “outcome” value was “inactive [at 17.4 µM]”.

As for `CC(C)c1cc2c(c(O)c1O[C@@H]1O[C@H](CO)[C@@H](O)[C@H](O)[C@H]1O)CC1(O)CCC(O)C(C)(C)C1CC2` (some centres not stated), the “outcome” value was “inactive [at 17.4 µM]”.

With `COc1ccc(C2(O)c3c(ccc4c3OC(C)(CCC=C(C)C)C=C4)NC(=O)C2OC)cc1` (configuration not stated), the “outcome” value was “inactive [at 17.4 µM]”.

As to `CC(=O)O[C@@H]1CC2C(/C=C(\C)C(=O)[C@@]3(O)C[C@@H](C)[C@H](OC(=O)c4ccccc4)C3/C=C/1C)C2(C)C` (some centres not stated), the “outcome” value was “inactive [at 17.4 µM]”.

For the molecule `O=C1C(Cl)=C(N2CCOCC2)C(=O)N1c1ccc(Cl)c(Cl)c1`, the “outcome” value was “inactive [at 17.4 µM]”.

Take `C/C=C/CCC1Cc2cc(O)c(CCCC)c(O)c2C(=O)O1` (configuration not stated): the molecule was classed as inactive.

As for `CC(C)C1=CC2=CCC3[C@](C)(CCC[C@@]3(C)C(=O)O)C2CC1=O` (some centres not stated), the result was inactive.

Take `O=C(Cn1c2ccccc2c2nc3n(c(=O)c21)CCS3)N1CCCC1`: the molecule was called inactive.

In the case of `COc1cc([C@H]2OC[C@]3(OC(C)=O)[C@@H](c4ccc(O[C@@H]5O[C@H](CO)[C@@H](O)[C@H](O)[C@H]5O)c(OC)c4)OC[C@H]23)ccc1O`, the “outcome” value was “inactive [at 17.4 µM]”.

`CC1(C)CC[C@]2(C(=O)O)CC[C@]3(C)C(=CCC4[C@@]5(C)CC[C@H](O)C(C)(C)C5CC[C@]43C)C2C1` (some centres not stated): the “outcome” value is “inactive [at 17.4 µM]”.

Consider `C=C1CC[C@@]2(OC1)O[C@H]1CC3[C@@H]4CC=C5C[C@@H](O)C[C@@H](O[C@@H]6OC[C@H](O)[C@H](O)[C@H]6O[C@@H]6O[C@@H](C)[C@H](O)[C@@H](O)[C@H]6O)[C@]5(C)C4CC[C@]3(C)[C@H]1[C@@H]2C` (some centres not stated), for which the “outcome” value is “inactive [at 17.4 µM]”.

As for `On1ncc(C2CCNCC2)c1-c1cccc(-c2ccccc2)c1`, the molecule was classed as inactive.

For the molecule `Cc1ccc(C)c(NC(=O)CNS(=O)(=O)c2ccc3[nH]c(=O)oc3c2)c1`, the call was inactive.

As to `CCCC(=O)Nc1cccc(NC(=O)c2ccccc2Br)c1`, the result was inactive.

`CC1CCC2(OC1)OC1CC3C4CC=C5CC(O)CC(O[C@@H]6OC[C@@H](O)[C@H](O)[C@H]6O)C5(C)C4CCC3(C)C1(O)C2C` (some centres not stated): the “outcome” value was “inactive [at 17.4 µM]”.

Regarding `COc1cc2c(cc1OC)N1C(=O)C[C@]34C=CCN5CC[C@@H]2[C@@H](CC3)[C@]514`, the call was inactive.

With `COc1cc(CCc2ccccc2)c(C(=O)O)c2c1CC(C(C)(C)O)O2` (configuration not stated), the result was inactive.

On to `CC(=O)O[C@H]1C[C@@H](O)C(C)(C)C2C[C@@H](OC(C)=O)[C@@]3(C)C4=CCC(C(CO)CC(O)C5OC5(C)C)[C@]4(C)CCC3[C@]21C` (some centres not stated), for which the “outcome” value is “inactive [at 17.4 µM]”.

Consider `CC/C=C\CCO[C@@H]1O[C@H](CO[C@@H]2OC[C@H](O)[C@H](O)[C@H]2O)[C@@H](O)[C@H](O)[C@H]1O`, for which the molecule was called inactive.

In the case of `O=C(/C=C/c1ccccc1)OC[C@H]1O[C@@H](OC(=O)c2cc(O)c(O)c(O)c2)[C@H](O)[C@@H](O)[C@@H]1O`, the “outcome” value is “inactive [at 17.4 µM]”.

In the case of `COc1ccc(C)c2sc(NC(=O)c3ccncc3)nc12`, the molecule was classed as inactive.

Consider `CCOC(=O)CCNc1cc(N2CCc3ccccc3CC2)nc(-c2cccnc2)n1`, for which the molecule was called inactive.

Turning to `C=C1CCC2C(C)(C(=O)OC)CCCC2(C)C1CCC(C)CC(=O)O` (configuration not stated), the molecule was called inactive.

Consider `C[C@@H]1O[C@@H](OC[C@H]2O[C@@H](OCc3ccccc3)[C@H](O)[C@@H](O)[C@@H]2O)[C@H](O)[C@H](O)[C@H]1O`, for which the “outcome” value was “inactive [at 17.4 µM]”.

For `COC(=O)[C@@]1(O)C=CC[C@@H]2[C@@]3(C)C[C@@H](c4ccoc4)OC(=O)[C@H]3CC[C@]21C`, the molecule was classed as inactive.

As for `COc1ccc(C(=O)CC(=O)O)c2c1C=CC(C)(C)O2`, the molecule was called inactive.

Turning to `CC(C)(CO)c1cc2cc(NC(=O)C3(c4ccc5c(c4)OC(F)(F)O5)CC3)c(F)cc2n1CC(O)CO` (configuration not stated), the call was inactive.

Consider `C[C@@H]1O[C@@H](O[C@H]2[C@H](O[C@H]3CC[C@@]4(C)C(CC[C@]5(C)C4CC=C4[C@@H]6CC(C)(C)CC[C@]6(C(=O)O[C@@H]6OC[C@H](O)[C@H](O)[C@H]6O[C@@H]6O[C@@H](C)[C@H](O[C@@H]7O[C@H](CO)[C@@H](O)[C@H](O)[C@H]7O)[C@H](O)[C@H]6O)[C@H](O)C[C@]45C)C3(C)C)O[C@H](CO)[C@@H](O[C@@H]3OC[C@@H](O)[C@H](O)[C@H]3O)[C@@H]2O)[C@H](O)[C@H](O)[C@H]1O` (some centres not stated), for which the outcome is “inactive [at 9.27 µM]”.
